# Measurements as given in PubChem BioAssay (NCATS).
# Inconclusive results are not listed. Values without a mark were called inactive. Activity calls are given as the source filed them. Calls come from the whole dose curve; as a rule, active = well fitted curve in the direction sought with a large enough effect; inconclusive = small, poorly fitted or top-dose-only effect, or another doubt; inactive = no such curve, though single readings can be large; an effect the other way counts as inactive or inconclusive.
# What was measured:
# [1] = BET inhibitor-based combinations targeting novel dependencies in MECOM-rearranged (r) AML: SET-2 cell line (AID 2202231); conditions: SET-2 AML cells viability, CellTiter-Glo luminescence, 48 h; viability: stronger effect = lower value, concentration not given here; note: nearly all actives have a fitted effect of over 35% in size;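 for viability: plate controls were DMSO treated cells for no effect and wells without cells for full effect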
# How it was run: (§1)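 AML cell lines seeded at 500 cells/well, treated with 11-point dose curves for 48 h. Viability by CellTiter-Glo luminescence, normalised to DMSO and empty wells; activity expressed as AUC and per-cell-line Z-transformed AUC.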
# [2] = BET inhibitor-based combinations targeting novel dependencies in MECOM-rearranged (r) AML: OCI-AML3 cell line (AID 2202232); conditions: Potency: OCI-AML3 viability; note: nearly all actives have a fitted effect of over 35% in size
# How it was run: as §1
# [3] = BET inhibitor-based combinations targeting novel dependencies in MECOM-rearranged (r) AML: UCSD-AML1 cell line (AID 2202235); note: nearly all actives have a fitted effect of over 40% in size
# How it was run: (§2)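 Cells at 500/well were exposed for 48 hr to MIPE v5.0 drugs as 11-point dose curves. Viability was read by CellTiter-Glo luminescence and normalized to DMSO and empty-well controls. Activity was expressed as AUC and per-cell-line Z-AUC.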
# [4] = BET inhibitor-based combinations targeting novel dependencies in MECOM-rearranged (r) AML: AML-191 cell line (AID 2202236; note: nearly all actives have a fitted effect of over 35% in size)
# How it was run: as §1
# [5] = BET inhibitor-based combinations targeting novel dependencies in MECOM-rearranged (r) AML: AML-194 cell line (AID 2202237; note: nearly all actives have a fitted effect of over 40% in size)
# How it was run: as §1
# [6] = BET inhibitor-based combinations targeting novel dependencies in MECOM-rearranged (r) AML: MV-4-11 cell line (AID 2202233); note: nearly all actives have a fitted effect of over 45% in size
# How it was run: as §2
# [7] = BET inhibitor-based combinations targeting novel dependencies in MECOM-rearranged (r) AML: HNT-34 cell line (AID 2202234); note: nearly all actives have a fitted effect of over 35% in size
# How it was run: as §2
# Potency is the fitted concentration of half-maximal effect.
smiles,measurement,setting,value
CN(C)Cc1ccc(S(=O)(=O)n2ccc(/C=C/C(=O)NO)c2)cc1,Potency,[1],3.72 µM (active)
same,Potency,[2],5.25 µM (active)
same,Potency,[3],4.68 µM (active)
same,Potency,[4],4.17 µM (active)
same,Potency,[5],5.9 µM (active)
C#C[C@]1(O)CC[C@H]2[C@@H]3[C@H](C)CC4=C(CCC(=O)C4)[C@H]3CC[C@@]21C,viability,[1],111%
same,Potency,[2],16.6 µM (active)
same,Potency,[3],inactive
same,Potency,[4],inactive
same,Potency,[5],inactive
O=S(=O)(NCCNC/C=C/c1ccc(Br)cc1)c1cccc2cnccc12,Potency,[1],14.8 µM (active)
same,Potency,[6],14.8 µM (active)
O=C(/C=C\n1cnc(-c2cc(C(F)(F)F)cc(C(F)(F)F)c2)n1)NNc1ccccn1,Potency,[1],0.934 µM (active)
same,Potency,[2],0.833 µM (active)
same,Potency,[3],0.468 µM (active)
same,Potency,[5],0.417 µM (active)
NC(=O)c1cc(F)cc2c1C(=O)N(C1CCN(C3CCC(F)(F)CC3)CC1)C2,viability,[1],106%
same,Potency,[2],inactive
same,Potency,[3],inactive
same,Potency,[4],inactive
same,Potency,[5],inactive
COc1cc2c(NC3CCN(C4CCCCC4)CC3)nc(N3CCCN(C(C)C)CC3)nc2cc1OCCCN1CCCCC1,viability,[1],109%
same,Potency,[6],7.42 µM (active)
Cc1ccc(C(=O)N(CCCN)[C@@H](c2nc3cc(Cl)ccc3c(=O)n2Cc2ccccc2)C(C)C)cc1,Potency,[1],0.105 µM (active)
same,Potency,[2],0.0295 µM (active)
same,Potency,[3],0.0263 µM (active)
same,Potency,[4],0.0417 µM (active)
same,Potency,[5],0.0468 µM (active)
C#Cc1cccc(Nc2ncnc3cc4c(cc23)OCCOCCOCCO4)c1,viability,[1],93.5%
same,Potency,[2],inactive
same,Potency,[7],18.6 µM (active)
same,Potency,[5],inactive
CCC[C@H](NC(=O)[C@@H]1[C@H]2CCC[C@H]2CN1C(=O)[C@@H](NC(=O)[C@@H](NC(=O)c1cnccn1)C1CCCCC1)C(C)(C)C)C(=O)C(=O)NC1CC1,Potency,[1],0.263 µM (active)
same,Potency,[2],inactive
same,Potency,[5],inactive
C[C@]12CCC3=C4CCC(=O)C=C4CC[C@H]3[C@@H]1CC[C@@]2(O)CC#N,viability,[1],108%
same,Potency,[2],inactive
same,Potency,[3],inactive
same,Potency,[4],inactive
same,Potency,[5],inactive
O=C(Nc1cccc(C(F)(F)F)c1)c1cccc2cc(Oc3cc(CO)ncn3)ccc12,viability,[1],103%
same,Potency,[2],inactive
same,Potency,[3],inactive
same,Potency,[4],inactive
CC(C)(NS(=O)(=O)c1ccc2c(Cl)cnc(N=C(N)N)c2c1)C(=O)O,viability,[1],117%
same,Potency,[2],inactive
same,Potency,[3],inactive
same,Potency,[4],inactive
same,Potency,[5],inactive
CCCCCCCCCCCC1=C(O)C(=O)C=C(O)C1=O,viability,[1],115%
same,Potency,[6],13.2 µM (active)
C[C@@H](Nc1cc(F)cc(F)c1)c1cc(C(=O)N(C)C)cc2c(=O)cc(N3CCOCC3)oc12,viability,[1],109%
same,Potency,[2],5.9 µM (active)
same,Potency,[4],23.5 µM (active)
CN1C(=O)[C@@H](NC(=O)c2cc(Cc3ccccc3)on2)COc2ccccc21,viability,[1],73.2%
same,Potency,[2],inactive
same,Potency,[3],inactive
same,Potency,[4],inactive
Nc1nc(N)c2nc(-c3cccc(Cl)c3)c(N)nc2n1,Potency,[1],0.372 µM (active)
same,Potency,[2],2.95 µM (active)
same,Potency,[4],5.25 µM (active)
CC(=O)O/N=C1\C(=O)N(Cc2cc(Cl)ccc2Cl)c2ccc(Cl)cc21,Potency,[1],9.34 µM (active)
same,Potency,[2],13.2 µM (active)
same,Potency,[3],8.33 µM (active)
same,Potency,[4],2.35 µM (active)
same,Potency,[5],2.63 µM (active)
OCCn1cc(-c2ccc3c(c2)CC/C3=N\O)c(-c2ccncc2)n1,viability,[1],102%
same,Potency,[2],2.35 µM (active)
same,Potency,[3],inactive
CC[C@H]1OC(=O)[C@H](C)C(=O)[C@H](C)[C@@H](O[C@H]2O[C@H](C)C[C@H](N(C)C)[C@H]2O)[C@](C)(OC)C[C@@H](C)C(=O)[C@H](C)[C@H]2N(CCCCn3cnc(-c4cccnc4)c3)C(=O)O[C@]12C,viability,[1],101%
same,Potency,[2],inactive
same,Potency,[3],inactive
same,Potency,[4],inactive
same,Potency,[5],inactive
Cc1ccc(C2=Nc3ccc(Cl)cc3OC2)cc1,Potency,[1],8.33 µM (active)
same,Potency,[2],10.5 µM (active)
same,Potency,[3],inactive
same,Potency,[4],inactive
same,Potency,[5],inactive
O=C(Cc1ccccc1)Nc1nnc(CCSCCc2nnc(NC(=O)Cc3ccccc3)s2)s1,Potency,[1],9.34 µM (active)
same,Potency,[2],0.468 µM (active)
same,Potency,[7],inactive
same,Potency,[5],inactive
C=C1/C(=C/C=C2\CCCC3(C)[C@@H]([C@H](C)/C=C/C=C/C(O)(CC)CC)CC[C@@H]23)C[C@@H](O)C[C@@H]1O (some centres undefined),viability,[1],89.5%
same,Potency,[2],16.6 µM (active)
same,Potency,[3],inactive
same,Potency,[4],26.3 µM (active)
CC1(C)SCCN(S(=O)(=O)c2ccc(OCC#CCO)cc2)[C@H]1C(=O)NO,viability,[1],96.5%
same,Potency,[2],inactive
same,Potency,[4],inactive
O=C(O)c1ccccc1-c1ccc(/C=c2\sc3nc4cc(Br)cnc4n3c2=O)o1,viability,[1],92.3%
same,Potency,[2],inactive
same,Potency,[3],inactive
same,Potency,[4],inactive
